Experimental findings from PubChem BioAssay (NCI) are described below.

About 79,000 compounds went through this panel and 15% of them were active in at least one assay; those are over-represented in the sample as a whole. Activity calls are given as the source filed them. Rule as the data show it: active = growth inhibition above about 70%; inactive = the rest.

A short description of the first test: NCI Yeast Anticancer Drug Screen. Data for the mgt1 strain (AID 153). As to conditions: S. cerevisiae mgt1 mutant growth inhibition; at 33.0 µM; hits give high values. The procedure, abridged:
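Vehicle-normalized growth inhibition is determined in mgt1 yeast, a strain selected for a defined alteration in DNA repair or cell cycle control.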
Consider `CS(=O)(=O)SCc1ccc([N+](=O)[O-])cc1`, for which the growth inhibition is 99% (active).
On the same count and under the same terms, the figure for `Cc1csc(=S)n1OC(=O)NC1CCCCC1` is 100% (active); for `CCOc1ccc(NC(=O)C2=C(C)NC(C)=C(C(=O)Nc3ccc(OCC)cc3)C2c2cccc([N+](=O)[O-])c2)cc1` it is 30% (inactive).
For the molecule `CC(C)(C)N=C(NO)c1ccccc1`, the growth inhibition was 27% (inactive).
Same read-out and setting: the figure for `CCCCC/C(=C(\C#N)C(=O)OCC)c1ccccc1` is -2% (inactive).
On the same count and under the same terms, the figure for `O=C(NCCCl)Sc1ccc(Cl)cc1` is 30% (inactive).
In the case of `O=C1Nc2ccc(Br)cc2C1=Nc1ccc2c(c1)OCO2`, the growth inhibition was -15% (inactive).
For `CCC(C)OC(=O)Nc1ccc(C)c(NC(=O)OC(C)CC)c1` (stereo not drawn), the growth inhibition is 1% (inactive).
Same read-out and setting: to `O=C(O)c1cc2ccc(Cl)cc2c(O)c1C1=CCCCC1` belongs 42% (inactive).
The same measure, in the same setting: to `CN(C)Cc1cc(N=Nc2ccc(Cl)cc2)ccc1OC(=O)c1ccccc1` belongs 48% (inactive); to `CN1CCN(C(=O)/C=C/C(=O)c2ccccc2)CC1`, 79% (active).
Same read-out and setting: to `CCCC/C=C/C(C)(C(=O)OCC)C(=O)OCC` belongs -2% (inactive); to `Cc1nc(-c2cc3cc([N+](=O)[O-])ccc3oc2=O)cs1`, 25% (inactive).
For the molecule `Cc1nc2ccccc2nc1NNc1ccccc1`, the growth inhibition is -13% (inactive).
Turning to `CN(C)[C@@H]1C(=O)C(C(N)=O)=C(O)[C@@]2(O)C(=O)C3=C(O)c4c(O)cccc4C[C@H]3C[C@@H]12`, the growth inhibition was 97% (active).
The same measure, in the same setting: to `COc1ccc(NC(=O)CC2SC(=Nc3ccccc3C)NC2=O)c([N+](=O)[O-])c1` (stereo not drawn) belongs 12% (inactive); to `COc1cc(O)c2c(c1O)C(=O)c1cc(C)ncc1C2=O`, 39% (inactive).
Same read-out and setting: to `CSc1nnc(SC)nn1` belongs 72% (active); to `COc1cc(/C=C2\CCC/C(=C\c3ccc(O)c(OC)c3)C2=O)ccc1O`, 0% (inactive); to `CN(C)CCNC(=O)c1cccc2cc([N+](=O)[O-])ccc12`, 78% (active).
Same read-out and setting: to `CCC(C)(C)c1ccc(Oc2cccc(C(=O)O)c2)cc1` belongs 52% (inactive); to `CCCCCCSc1ncnc2[nH]ncc12`, -3% (inactive); to `CC(=O)Nc1ccc(/C=C/[N+](=O)[O-])cc1`, 20% (inactive).
For `CCOC(=O)c1[nH]n(-c2ccccc2)c(=O)c1C=NC(=S)C(N)=S`, the growth inhibition is 34% (inactive).
On the same count and under the same terms, the figure for `CCCC(O)C1CC(C(C)C)CCC1C` (stereo not drawn) is 5% (inactive).
On the same count and under the same terms, to `O=[n+]1c2ccccc2n([O-])c2cc(Br)ccc21` belongs 99% (active).
Same read-out and setting: to `CN(C)CCNC(=O)c1cccc2c1Oc1c(cccc1[N+](=O)[O-])O2` belongs 30% (inactive).
For `Nc1ncc(-c2ccc(Br)cc2)s1`, the growth inhibition is 95% (active).
Same read-out and setting: to `Cc1cc2cc3cc(C)c(N)cc3nc2cc1N` belongs 68% (inactive); to `CC12C(=O)OC(=O)C(c3ccccc31)c1ccccc12`, -4% (inactive).
On the same count and under the same terms, the figure for `c1ccc2c(OCC3CO3)cccc2c1` (stereo not drawn) is 4% (inactive).
Still for that read-out and setting: the figure for `CCOC(=N)c1ccc(O)c(OC)c1` is -2% (inactive).
Consider `Nc1cc(N)c(N=Nc2cccc3c(S(=O)(=O)O)cccc23)cc1N=Nc1cc([N+](=O)[O-])ccc1O`, for which the growth inhibition was 12% (inactive).
For the molecule `COC(=O)Oc1cc(Cl)c(Cl)cc1Cl`, the growth inhibition is -3% (inactive).
As for `O=C(O)C1CC(c2ccccc2)=NN1c1ccccc1` (stereo not drawn), the growth inhibition was -1% (inactive).
Same read-out and setting: to `COc1cc([C@@H]2c3cc4c(cc3[C@@H](Nc3ccc(NC(=O)c5cc([N+](=O)[O-])cn5C)cc3)[C@H]3COC(=O)[C@H]23)OCO4)cc(OC)c1O` belongs 35% (inactive).
Still for that read-out and setting: the figure for `O=C(O)c1ccccc1/C=N/N=C1c2ccccc2-c2ccccc21` is -1% (inactive).
For `O=C1CC(=O)c2ccccc21`, the growth inhibition was 3% (inactive).
The same measure, in the same setting: to `Nc1ncnc2c1ncn2C1OC(CO)CC1O` (stereo not drawn) belongs 62% (inactive).

The test is the same for the next values; noted with them: S. cerevisiae mgt1 mutant growth inhibition; at 100.0 µM; hits give high values.
As to `CS(=O)(=O)SCc1ccc([N+](=O)[O-])cc1`, the growth inhibition was 98% (active).
The same measure, in the same setting: to `Cc1csc(=S)n1OC(=O)NC1CCCCC1` belongs 99% (active); to `CCOc1ccc(NC(=O)C2=C(C)NC(C)=C(C(=O)Nc3ccc(OCC)cc3)C2c2cccc([N+](=O)[O-])c2)cc1`, 92% (active).
Consider `CC(C)(C)N=C(NO)c1ccccc1`, for which the growth inhibition is 57% (inactive).
On the same count and under the same terms, to `CCCCC/C(=C(\C#N)C(=O)OCC)c1ccccc1` belongs 7% (inactive).
Same read-out and setting: to `O=C(NCCCl)Sc1ccc(Cl)cc1` belongs 71% (active).
The same measure, in the same setting: the figure for `O=C1Nc2ccc(Br)cc2C1=Nc1ccc2c(c1)OCO2` is -30% (inactive); for `CCC(C)OC(=O)Nc1ccc(C)c(NC(=O)OC(C)CC)c1` (stereo not drawn) it is 96% (active).
Consider `O=C(O)c1cc2ccc(Cl)cc2c(O)c1C1=CCCCC1`, for which the growth inhibition was 84% (active).
As for `CN(C)Cc1cc(N=Nc2ccc(Cl)cc2)ccc1OC(=O)c1ccccc1`, the growth inhibition was 82% (active).
Same read-out and setting: to `CN1CCN(C(=O)/C=C/C(=O)c2ccccc2)CC1` belongs 95% (active).
Same read-out and setting: to `CCCC/C=C/C(C)(C(=O)OCC)C(=O)OCC` belongs 16% (inactive); to `Cc1nc(-c2cc3cc([N+](=O)[O-])ccc3oc2=O)cs1`, 89% (active); to `Cc1nc2ccccc2nc1NNc1ccccc1`, 26% (inactive).
The same measure, in the same setting: to `CN(C)[C@@H]1C(=O)C(C(N)=O)=C(O)[C@@]2(O)C(=O)C3=C(O)c4c(O)cccc4C[C@H]3C[C@@H]12` belongs 99% (active); to `COc1ccc(NC(=O)CC2SC(=Nc3ccccc3C)NC2=O)c([N+](=O)[O-])c1` (stereo not drawn), 99% (active); to `COc1cc(O)c2c(c1O)C(=O)c1cc(C)ncc1C2=O`, 60% (inactive).
Take `CSc1nnc(SC)nn1`: the growth inhibition is 98% (active).
For `COc1cc(/C=C2\CCC/C(=C\c3ccc(O)c(OC)c3)C2=O)ccc1O`, the growth inhibition was -3% (inactive).
On the same count and under the same terms, the figure for `CN(C)CCNC(=O)c1cccc2cc([N+](=O)[O-])ccc12` is 92% (active); for `CCC(C)(C)c1ccc(Oc2cccc(C(=O)O)c2)cc1` it is 92% (active); for `CCCCCCSc1ncnc2[nH]ncc12` it is -4% (inactive).
On to `CC(=O)Nc1ccc(/C=C/[N+](=O)[O-])cc1`, for which the growth inhibition is 99% (active).
The same measure, in the same setting: the figure for `CCOC(=O)c1[nH]n(-c2ccccc2)c(=O)c1C=NC(=S)C(N)=S` is 97% (active).
Still for that read-out and setting: to `CCCC(O)C1CC(C(C)C)CCC1C` (stereo not drawn) belongs 96% (active); to `O=[n+]1c2ccccc2n([O-])c2cc(Br)ccc21`, 98% (active).
Consider `CN(C)CCNC(=O)c1cccc2c1Oc1c(cccc1[N+](=O)[O-])O2`, for which the growth inhibition was 60% (inactive).
The same measure, in the same setting: to `Nc1ncc(-c2ccc(Br)cc2)s1` belongs 98% (active); to `Cc1cc2cc3cc(C)c(N)cc3nc2cc1N`, 94% (active); to `CC12C(=O)OC(=O)C(c3ccccc31)c1ccccc12`, -6% (inactive).
On the same count and under the same terms, to `c1ccc2c(OCC3CO3)cccc2c1` (stereo not drawn) belongs 32% (inactive).
On the same count and under the same terms, the figure for `CCOC(=N)c1ccc(O)c(OC)c1` is -2% (inactive); for `Nc1cc(N)c(N=Nc2cccc3c(S(=O)(=O)O)cccc23)cc1N=Nc1cc([N+](=O)[O-])ccc1O` it is 65% (inactive); for `COC(=O)Oc1cc(Cl)c(Cl)cc1Cl` it is 1% (inactive).
As for `O=C(O)C1CC(c2ccccc2)=NN1c1ccccc1` (stereo not drawn), the growth inhibition is 95% (active).
In the case of `COc1cc([C@@H]2c3cc4c(cc3[C@@H](Nc3ccc(NC(=O)c5cc([N+](=O)[O-])cn5C)cc3)[C@H]3COC(=O)[C@H]23)OCO4)cc(OC)c1O`, the growth inhibition was 41% (inactive).
On the same count and under the same terms, the figure for `O=C(O)c1ccccc1/C=N/N=C1c2ccccc2-c2ccccc21` is 3% (inactive).
Same read-out and setting: the figure for `O=C1CC(=O)c2ccccc21` is 72% (active).
Same read-out and setting: the figure for `Nc1ncnc2c1ncn2C1OC(CO)CC1O` (stereo not drawn) is 89% (active).
